{
  "source": "PubChem BioAssay AID2842",
  "about": "(Southern Research Institute, 2010)",
  "note": "The whole screen tested about 24,000 compounds, of which about 1,200 (5%) were called active. Another 2% or so got no clear call; they are omitted. The list is a sample of the results. Unmarked numbers belong to inactive results. How the calls were made is not given here.",
  "data": [
    {"assay": "Mycobacterium tuberculosis H37Rv growth inhibition, putative kinase inhibitor library, confirmatory dose response (AID 2842);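 further: bacteria incubated one week before Alamar blue readout; 0% = bacteria only wells and 100% = bacteria with high antibiotic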", "conditions": "M. tuberculosis H37Rv growth inhibition; CC50: measured here: Vero cell cytotoxicity; inhibition: active compounds read high", "units": {"inhibition": "%"}, "values": [
      {"molecule": "COc1ccc(OC)c(-c2nnc(NC(=O)C(C)Sc3ccccc3)s2)c1", "note": "(stereo not given)", "inhibition": -0.69},
      {"molecule": "COc1ccc(Nc2nc(N3CCN(c4cccc(Cl)c4)CC3)nc3nccnc23)cc1", "inhibition": 9.83},
      {"molecule": "CCN(CC)CCCNc1ncnc2sc3c(c12)CC(C)CC3", "note": "(stereo not given)", "inhibition": 5.59},
      {"molecule": "COc1cc(C(=O)NC(=S)Nc2cccc3c2C(=O)NC3=O)cc(OC)c1OC", "inhibition": -8.66},
      {"molecule": "Cn1c(=O)c2c(nc(SCCN3CCOCC3)n2Cc2ccccc2)n(C)c1=O", "inhibition": 0.8},
      {"molecule": "COc1ccc(C(=O)c2cn(CC(=O)Nc3ccc(F)cc3)c3ccc(F)cc3c2=O)cc1", "inhibition": 9.54},
      {"molecule": "CC1(C)Cc2c(sc(NC(=O)/C=C/c3ccccc3)c2C#N)C(C)(C)N1", "inhibition": -4.69},
      {"molecule": "COc1ccc(CC(=O)NCCc2cc3ccc(C)cc3[nH]c2=O)cc1OC", "inhibition": 11.1},
      {"molecule": "CC1(C)COc2ccc(NC(=O)Cc3cccs3)cc2NC1=O", "inhibition": 6.11},
      {"molecule": "CCS(=O)(=O)c1cccc(C(=O)Nc2sc(C)c(C)c2C(=O)NC)c1", "inhibition": -4.86},
      {"molecule": "CCOC(=O)N1CCN(C(=O)COc2cccc3c2CCN(CC)C3=O)CC1", "inhibition": -2.11},
      {"molecule": "Cn1c(Cn2c(=O)sc3ccccc32)nnc1SCC(=O)Nc1ccc2c(c1)OCO2", "inhibition": -4.61},
      {"molecule": "CC(C)N1CCc2c(sc(NC(=O)c3ccccc3Oc3ccccc3)c2C(N)=O)C1", "inhibition": 81.6},
      {"molecule": "COC(=O)c1c(NC(=O)c2ccccc2)sc2c1CC(C)(C)NC2(C)C", "inhibition": 16.8},
      {"molecule": "Cc1ccc(NC(=O)CSc2nccn(-c3ccc(F)cc3)c2=O)c(C)c1", "inhibition": -11.8},
      {"molecule": "CNC(=O)C(=O)c1c[nH]c2ccccc12", "inhibition": 4.99},
      {"molecule": "CC1CCCCN1c1ncnc(N)c1[N+](=O)[O-]", "note": "(stereo not given)", "inhibition": 1.66},
      {"molecule": "CC1(C)Cc2c(sc(NC(=O)c3cccc(F)c3)c2C#N)C(C)(C)N1", "inhibition": -10.1},
      {"molecule": "Cc1nnc(SCc2ccc([N+](=O)[O-])cc2)n(N)c1=O", "inhibition": 1.18},
      {"molecule": "O=C1/C(=C/c2ccc(Br)cc2)Oc2cc(O)ccc21", "inhibition": 8.31},
      {"molecule": "COc1ccc(CNc2nc3c(-c4ccc(Cl)cc4)nnn3c3ccccc23)cc1", "inhibition": 4.87},
      {"molecule": "O=C(Nc1nc2c(cc3c4c(cccc42)CC3)s1)C(c1ccccc1)c1ccccc1", "inhibition": 10.3},
      {"molecule": "Cc1cc(OC(=O)C23CC4CC(CC(C4)C2)C3)c([N+](=O)[O-])c(=O)[nH]1", "inhibition": 2.01},
      {"molecule": "C=CCn1c(N(C)C)nc2c1c(=O)[nH]c(=O)n2C", "inhibition": -2.63},
      {"molecule": "CCOc1ccccc1NC(=O)c1oc2ccccc2c1NC(=O)COc1ccccc1", "inhibition": 10.5},
      {"molecule": "COc1ccc(Cn2cc(C(=O)c3ccc(Cl)cc3)c(=O)c3cc4c(cc32)OCCO4)cc1", "inhibition": 14.9},
      {"molecule": "CCOc1ccc(C(=O)Nc2c3c(nn2C(C)(C)C)CS(=O)C3)cc1", "note": "(stereo not given)", "inhibition": 6.89},
      {"molecule": "CCCC(=O)Nc1nnc(-c2cccc(C)c2)s1", "inhibition": 5.77},
      {"molecule": "COC(=O)c1ccc(NC(=O)CSc2nnc(C)c(=O)n2N)cc1", "inhibition": 6.15},
      {"molecule": "Cc1ccc(NC(=O)CSc2nnc(CCC(=O)O)c(=O)[nH]2)cc1C", "inhibition": -8.56},
      {"molecule": "O=c1cnnc(N/N=C/c2ccc(O)cc2O)[nH]1", "inhibition": 45.3},
      {"molecule": "O=C1C(=O)N(CCCN2CCOCC2)C(c2cccc(F)c2)/C1=C(\\O)c1ccncc1", "note": "(stereo not given)", "inhibition": -3.95},
      {"molecule": "CCOc1ccc(N2CC(NC(=O)Nc3cccc(C)n3)CC2=O)cc1", "note": "(stereo not given)", "inhibition": 8.06},
      {"molecule": "O=S(=O)(Nc1cc(Sc2ncn[nH]2)c(O)c2ccccc12)c1ccc(F)cc1", "inhibition": -6.45},
      {"molecule": "COc1ccccc1NC(=O)CCCN1C(=O)c2cccc3cccc(c23)C1=O", "inhibition": 16.8},
      {"molecule": "COc1ccccc1NC(=O)c1oc2ccccc2c1NC(=O)c1ccc(Cl)c([N+](=O)[O-])c1", "inhibition": 3.99},
      {"molecule": "COc1ccc(OCC(=O)N/N=C/c2ccccc2O)cc1", "inhibition": -13},
      {"molecule": "O=C(/C=C/c1cccs1)Nc1nncs1", "inhibition": -2.33},
      {"molecule": "COc1cccc2c1OC(c1ccncc1)N1N=C(c3cc(C)ccc3O)CC21", "note": "(stereo not given)", "inhibition": 0.62},
      {"molecule": "Cc1ccccc1NC(=O)CSc1nnc(Cn2c(=O)sc3ccccc32)n1C", "inhibition": -1.23},
      {"molecule": "COc1ccc(-n2c(=O)[nH]c3c(C(N)=O)nc(-c4ccncc4)nc32)cc1", "inhibition": 1.06},
      {"molecule": "CC(C)c1nnc(SCc2c(Cl)ccc(Cl)c2Cl)n1N", "inhibition": -13.8},
      {"molecule": "O=C(Nc1ccc2c(c1)OCO2)c1cnc2n(c1=O)CCS2", "inhibition": 0.45},
      {"molecule": "Cc1nnc(NC(=O)CSc2nc3c(c(=O)n2-c2ccccc2)SCC3)s1", "inhibition": -2.21},
      {"molecule": "Cc1oc2c(CN3CCN(C)CC3)c(O)ccc2c(=O)c1-c1nc2ccccc2s1", "inhibition": -15.1},
      {"molecule": "Cc1ccc(CSc2nc3c([nH]2)c(=O)n(C)c(=O)n3C)cc1", "inhibition": 6.64},
      {"molecule": "NC(=O)c1oc2ccccc2c1NC(=O)c1ccc(Cl)s1", "inhibition": 14.6},
      {"molecule": "Nc1nc(SCC(=O)Nc2ccc(F)cc2F)[nH]c(=O)c1NC(=O)c1ccc(Br)cc1", "inhibition": -9.37},
      {"molecule": "Cc1cc2nnc(SCC(=O)Nc3ccccc3)n2c2ccccc12", "inhibition": 0.4},
      {"molecule": "COc1cccc(NC(=O)Nc2nc3c(s2)C(=O)CC(C)(C)C3)c1", "inhibition": 8.4},
      {"molecule": "CCN(c1ncnc(N)c1[N+](=O)[O-])C1CCCCC1", "inhibition": 5.41},
      {"molecule": "COc1ccc(NC(=O)CSc2nnc3ccc(-c4ccncc4)nn23)cc1", "inhibition": -9.39},
      {"molecule": "O=C(CSc1nnc2[nH]c(=O)ccn12)Nc1ccc([N+](=O)[O-])cc1", "inhibition": -13.1},
      {"molecule": "CN(CCC#N)c1ccc(C=C2C(=O)NC(=S)NC2=O)cc1", "inhibition": 5.58},
      {"molecule": "COC(=O)C1=C(C)NC(=O)NC1c1ccc(Cl)cc1", "note": "(stereo not given)", "inhibition": 1.95},
      {"molecule": "CC(C)CCSc1nc2c(c(=O)[nH]c(=O)n2C)n1CC(O)COc1ccc(Cl)cc1", "note": "(stereo not given)", "inhibition": 21.4},
      {"molecule": "COc1cccc(N2CC(C)Cn3c2nc2c3c(=O)[nH]c(=O)n2C)c1", "note": "(stereo not given)", "inhibition": 0.57},
      {"molecule": "CC1Cc2nc(SCc3ccccn3)n(-c3ccc(F)cc3)c(=O)c2S1", "note": "(stereo not given)", "inhibition": 20},
      {"molecule": "Cc1cccc(-n2ccnc2SCC(=O)Nc2nc3ccccc3s2)c1C", "inhibition": 4.43},
      {"molecule": "CCOc1ccc(/C(O)=C2\\C(=O)C(=O)N(CCCn3ccnc3)C2c2ccc(F)cc2)cc1Cl", "note": "(stereo not given)", "inhibition": -17.6},
      {"molecule": "CSc1ccc2nc(Nc3ccc(F)cc3F)sc2c1", "inhibition": 8.52},
      {"molecule": "C=CCOC(=O)C1=C(C)Nc2[nH]c(=O)[nH]c(=O)c2C1c1ccc(Cl)c(Cl)c1", "note": "(stereo not given)", "inhibition": -6.17},
      {"molecule": "Nc1nc(SCC(=O)N2CCCCCC2)[nH]c(=O)c1NC(=O)c1ccco1", "inhibition": -18.5},
      {"molecule": "O=C(Nc1nc(-c2ccc(Cl)cc2Cl)cs1)c1ccc2c(c1)OCCO2", "inhibition": 0.34},
      {"molecule": "CC1=C(C(=O)Nc2ccc(Cl)cc2)C(c2ccccc2Cl)C(C#N)=C(SCC(N)=O)N1", "note": "(stereo not given)", "inhibition": 71.6},
      {"molecule": "Cc1nc2sc(C(N)=O)c(N)c2c(-c2ccccc2)c1C(=O)Nc1ccccc1", "inhibition": 1.79},
      {"molecule": "CCOC(=O)c1cnc2ccc(OCC)cc2c1Nc1cccc(Cl)c1C", "inhibition": -5.22},
      {"molecule": "COc1ccc(-n2c(=O)[nH]cc(C(=O)Nc3ccc4c(c3)OCO4)c2=O)cc1OC", "inhibition": 1.59},
      {"molecule": "Cc1ccccc1NC(=O)Cc1csc(NS(=O)(=O)c2ccc(Cl)cc2)n1", "inhibition": -5.2},
      {"molecule": "Cc1ccnc(NC(=O)NC2CC(=O)N(c3ccc(F)cc3)C2)c1", "note": "(stereo not given)", "inhibition": 11.3},
      {"molecule": "CCOC(=O)c1oc2ccccc2c1NC(=O)c1ccc(F)c(F)c1", "inhibition": 3.18},
      {"molecule": "CC1CCc2c(sc(NC(=O)c3ccc4ccccc4c3)c2C#N)C1", "note": "(stereo not given)", "inhibition": 1.23},
      {"molecule": "CCCCCCCNC(=O)c1c(N)n(/N=C/c2ccco2)c2nc3ccccc3nc12", "inhibition": -9.39},
      {"molecule": "O=C(O)COc1ccccc1/C=C1/SC(=S)N(NC(=O)c2ccco2)C1=O", "inhibition": -1.98},
      {"molecule": "CNC(=O)c1c(NC(=O)CC2SC(=O)NC2=O)sc2c1CCCC2", "note": "(stereo not given)", "inhibition": -3.54},
      {"molecule": "Cc1ccc(C(=O)Nc2cc(C)c3c(=O)oc4ccccc4c3n2)cc1[N+](=O)[O-]", "inhibition": -2.97},
      {"molecule": "O=C(CN1N=NC2C(=O)N(c3ccc(Cl)cc3)C(=O)C21)Nc1ccccc1Cl", "note": "(stereo not given)", "inhibition": 0.65},
      {"molecule": "COc1ccc(NC(=O)C2=C(C)Nc3ncnn3C2c2ccc(C#N)cc2)cc1", "note": "(stereo not given)", "inhibition": -1.94},
      {"molecule": "COc1ccc(/C(O)=C2\\C(=O)C(=O)N(CCCn3ccnc3)C2c2cccc(F)c2)cc1Cl", "note": "(stereo not given)", "inhibition": -11.8},
      {"molecule": "O=C(CSc1nc2c(c(=O)n1-c1ccc(Cl)cc1)SCC2)Nc1ccc2c(c1)OCO2", "inhibition": -11.7},
      {"molecule": "Cn1c(SCC(=O)N2CCOCC2)nnc1-c1c[nH]c2ccccc12", "inhibition": -12.7},
      {"molecule": "O=C(Nc1nnc(-c2ccc(F)cc2)s1)c1ccccc1", "inhibition": 8.84},
      {"molecule": "CCN1CCN(c2nc(Nc3ccc(OC)cc3)c3nccnc3n2)CC1", "inhibition": -0.8},
      {"molecule": "CCc1ccc(NC(=O)CSc2nc(-c3cccs3)nc3c2c(=O)n(C)c(=O)n3C)cc1", "inhibition": -5.83},
      {"molecule": "CCOc1ccc(C(=O)Nc2nnc(C34CC5CC(CC(C5)C3)C4)s2)cc1", "inhibition": 9.95},
      {"molecule": "COc1ccc(CCNC(=O)C(=O)NCC(c2ccco2)N2CCc3ccccc32)cc1", "note": "(stereo not given)", "inhibition": -2.72},
      {"molecule": "CSc1ccc2nc(Nc3cc(C)ccc3C)sc2c1", "inhibition": 13.8},
      {"molecule": "COc1cc(CN2CCNC(=O)C2CC(=O)O)cc(OC)c1", "note": "(stereo not given)", "inhibition": -0.59},
      {"molecule": "COCCOC(=O)C1=C(C)NC(=O)NC1c1ccc(OC)cc1", "note": "(stereo not given)", "inhibition": -0.33},
      {"molecule": "COC(=O)c1ccc(CSc2nnc3[nH]c(=O)c(C)c(C)n23)o1", "inhibition": -3.33}
    ]}
  ]
}
